Where “and” joins values, the source holds several entries; their conditions need not be identical. Identical values can stand only once. Values without a mark were called inactive. Results filed as inconclusive are left out. Entries that show only a call come without a potency. Calls of active or inactive are those of the source. Unless noted, calls come from the whole dose curve; as a rule, active = well fitted curve in the direction sought with a large enough effect in the repeat runs; inconclusive = weak or mixed curves; inactive = no such curve, though single readings can be large; an effect the other way counts as inactive or inconclusive.
Experiments:
[1] = Caspase-3/7 induction in CHO-K1 cells by small molecules, qHTS cell viability counter screen (AID 1346979); note: nearly all actives have a fitted effect of over 35% in size; note: potency is the fitted concentration of half-maximal effect
Procedure, shortened: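 CellTiter-Fluor viability check, qHTS format: wild-type CHO-K1, 16hr compound treatment, 1hr reagent incubation, fluorescence read.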

[2] = Caspase-3/7 induction in CHO-K1 cells by small molecules, qHTS assay (AID 1346980); note: nearly all actives have a fitted effect of over 15% in size; note: potency is the fitted concentration of half-maximal effect
Procedure, shortened: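 Wild-type CHO-K1 cells exposed to compounds for 17hr at 37 C, 5% CO2. Caspase-3/7 activity then measured by Caspase-Glo 3/7 luminescence after 30min at room temperature.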

[3] = Caspase-3/7 induction in HepG2 cells by small molecules, qHTS cell viability counter screen (AID 1346981); note: nearly all actives have a fitted effect of over 30% in size; note: potency is the fitted concentration of half-maximal effect
Procedure, shortened: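 In this quantitative HTS counter screen, compounds delivered in DMSO were left on unmodified HepG2 cells for 16 hr at 37 C. Viability was then determined fluorometrically with CellTiter-Fluor, in parallel with caspase-3/7 induction in the same wells.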

[4] = molecular target: Nuclear receptor subfamily 1 group I member 2 (Homo sapiens) (UniProt O75469); assay: Human pregnane X receptor (PXR) small molecule agonists, qHTS assay (AID 1346982); note: nearly all actives have a fitted effect of over 35% in size; note: potency is the fitted concentration of half-maximal effect
Nuclear receptor subfamily 1 group I member 2 (Homo sapiens), sequence (O75469 whole entry, looked up): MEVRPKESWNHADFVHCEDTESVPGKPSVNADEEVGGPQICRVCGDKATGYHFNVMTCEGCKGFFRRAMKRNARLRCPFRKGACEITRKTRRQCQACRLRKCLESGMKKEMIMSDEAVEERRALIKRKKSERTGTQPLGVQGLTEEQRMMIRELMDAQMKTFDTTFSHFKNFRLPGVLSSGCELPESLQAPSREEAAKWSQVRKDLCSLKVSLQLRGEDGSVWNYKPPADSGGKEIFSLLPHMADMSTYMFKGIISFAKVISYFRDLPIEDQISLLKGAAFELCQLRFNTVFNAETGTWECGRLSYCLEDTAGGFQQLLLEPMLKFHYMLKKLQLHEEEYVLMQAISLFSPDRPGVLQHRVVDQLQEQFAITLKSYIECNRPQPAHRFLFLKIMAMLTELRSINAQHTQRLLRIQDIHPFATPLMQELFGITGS
Procedure, shortened: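 Reporter HepG2 cells expressing PXR-Luc are cultured in charcoal-stripped FBS (5%), treated with compounds for 24 hr at 37 C, and assayed by ONE-Glo luminescence after 30 min at room temperature.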

[5] = molecular target: Acetylcholinesterase (Homo sapiens) (UniProt P22303); assay: Acetylcholinesterase (AChE) small molecule antagonists: enzyme-based qHTS assay (AID 1347397; calls by dose curve; note: nearly all actives have a fitted effect of over 55% in size); conditions: Potency: AChE enzyme activity inhibition
Acetylcholinesterase (Homo sapiens), sequence (P22303 whole entry, looked up): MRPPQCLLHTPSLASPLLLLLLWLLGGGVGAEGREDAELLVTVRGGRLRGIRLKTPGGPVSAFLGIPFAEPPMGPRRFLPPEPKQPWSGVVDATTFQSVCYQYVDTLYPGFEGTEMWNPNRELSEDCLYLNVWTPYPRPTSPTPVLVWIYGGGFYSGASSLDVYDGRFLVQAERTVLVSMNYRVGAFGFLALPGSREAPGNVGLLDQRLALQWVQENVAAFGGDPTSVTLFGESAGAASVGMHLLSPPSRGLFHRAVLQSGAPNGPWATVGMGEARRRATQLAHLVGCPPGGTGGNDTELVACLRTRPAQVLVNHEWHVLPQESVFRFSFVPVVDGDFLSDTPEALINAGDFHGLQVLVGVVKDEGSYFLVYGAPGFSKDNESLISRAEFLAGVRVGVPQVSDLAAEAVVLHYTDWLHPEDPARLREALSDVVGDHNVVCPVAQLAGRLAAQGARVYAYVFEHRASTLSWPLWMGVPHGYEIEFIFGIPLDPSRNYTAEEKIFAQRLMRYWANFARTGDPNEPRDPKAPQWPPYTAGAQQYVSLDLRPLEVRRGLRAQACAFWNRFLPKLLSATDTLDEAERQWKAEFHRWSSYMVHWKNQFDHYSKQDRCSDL
Procedure, shortened: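 In this quantitative HTS, compounds from the Tox21 10K collection were preincubated 30 min at ambient temperature with recombinant human AChE dispensed at 50 mU/mL. Hydrolysis of acetylthiocholine was then followed for 10 min by DTNB colour development.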

[6] = molecular target: Acetylcholinesterase (Homo sapiens) (UniProt P22303); assay: Acetylcholinesterase (AChE) small molecule antagonists: fluorescence cell-based qHTS assay (AID 1347398; calls by dose curve; note: nearly all actives have a fitted effect of over 50% in size); conditions: Potency: AChE activity
Procedure, shortened: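 Cells (SH-SY5Y) attached overnight, were dosed with compound or DMSO vehicle for 30 min at 37 C, and then incubated 40 min at room temperature with acetylthiocholine and Thiolite Green; green fluorescence indexed AChE activity.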

[7] = molecular target: Acetylcholinesterase (Homo sapiens) (UniProt P22303); assay: Acetylcholinesterase (AChE) small molecule antagonists: colormetric cell-based qHTS assay (AID 1347395; calls by dose curve; note: nearly all actives have a fitted effect of over 30% in size)
Procedure, shortened: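 AChE inhibition read colorimetrically via DTNB–thiocholine in SH-SY5Y cells. Compound 30 min, substrate 90 min, both 37 C.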

[8] = molecular target: Nuclear receptor subfamily 1 group I member 2 (Homo sapiens) (UniProt O75469); assay: CYP3A4 induction through human pregnane X receptor (PXR) by small molecules, qHTS assay (AID 1346984); note: nearly all actives have a fitted effect of over 40% in size
Procedure, shortened: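 Induction measured in HepG2-based DPX-2 cells co-expressing human PXR and a CYP3A4 promoter-driven luciferase. After a 24-hour compound exposure, cells received CYP3A4 luciferin substrate at 3uM final for 3 hours, and light output was then recorded.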

[9] = molecular target: Nuclear receptor subfamily 1 group I member 2 (Homo sapiens) (UniProt O75469); assay: Human pregnane X receptor (PXR) activation by small molecules, qHTS assay (AID 1346985); note: nearly all actives have a fitted effect of over 40% in size
Procedure, shortened: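 DPX-2 cells (HepG2 co-transfected with a PXR response element and a CYP3A4-promoter luciferase construct) were seeded at 2,000 per well, rested 5 hr at 37C, then exposed to DMSO-dissolved compounds for 24 hr. Activation was read as luciferase luminescence.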

[10] = molecular target: Nuclear receptor subfamily 1 group I member 2 (Rattus norvegicus) (UniProt Q9R1A7); assay: Rat pregnane X receptor (rPXR) activation by small molecules, qHTS assay (AID 1346983); conditions: rPXR luciferase reporter cells, One-Glo luminescence, 24 h; max activation: hits give high values; note: nearly all actives have a fitted effect of over 20% in size
Nuclear receptor subfamily 1 group I member 2 (Rattus norvegicus), sequence (Q9R1A7 whole entry, looked up): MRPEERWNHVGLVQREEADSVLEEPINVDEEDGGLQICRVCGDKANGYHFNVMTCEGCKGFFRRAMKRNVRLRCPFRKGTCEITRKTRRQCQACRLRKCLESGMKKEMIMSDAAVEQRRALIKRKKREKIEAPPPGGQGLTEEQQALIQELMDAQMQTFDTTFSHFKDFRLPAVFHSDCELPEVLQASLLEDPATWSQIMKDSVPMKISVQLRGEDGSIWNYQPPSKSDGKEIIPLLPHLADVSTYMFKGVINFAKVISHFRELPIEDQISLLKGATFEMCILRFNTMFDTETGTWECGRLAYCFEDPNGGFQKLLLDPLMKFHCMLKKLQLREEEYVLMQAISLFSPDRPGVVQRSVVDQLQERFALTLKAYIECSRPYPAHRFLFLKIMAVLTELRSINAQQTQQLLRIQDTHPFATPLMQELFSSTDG
Procedure, shortened: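 Cell-based rPXR activation assay: rPXR cells, 2,000 per well, rested 5hr at 37 C, then exposed to compounds in DMSO for 24 hr at 37 C. Luciferase activity read by One-Glo luminescence after 30 min at room temperature.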

| SMILES | Potency [1] | Potency [2] | Potency [3] | Potency [4] | Potency [5] | Potency [6] | Potency [7] | Potency [8] | Potency [9] | max activation [10] |
| --- | --- | --- | --- | --- | --- | --- | --- | --- | --- | --- |
| N#CSCSC#N | 9.91 µM (active) and 9.59 µM (active) | inactive | 62.5 µM (active) and 67.9 µM (active) | 22.2 µM (active) and 19.1 µM (active) | inactive | inactive |  |  |  |  |
| ClC(Cl)=C(Cl)Cl | inactive | inactive | inactive | inactive | inactive | inactive | inactive |  |  |  |
| COc1ccc(OC)c(CC(C)N)c1 (centres undefined) | inactive | inactive | inactive | inactive | inactive | inactive | inactive |  |  |  |
| CCCCCCCCCCCCCCCC[n+]1ccccc1 | 25.5 µM (active) [middle of 4 runs] | inactive | 63.9 µM (active) and 61.1 µM (active) and 26.9 µM (active) |  |  |  |  | inactive | inactive |  |
| O=c1oc2ccccc2c(O)c1Cc1c(O)c2ccccc2oc1=O | inactive | inactive | inactive |  | inactive | inactive | inactive |  |  | -3.67% |
| C=CCC1=C(C)C(OC(=O)C2C(C=C(C)C)C2(C)C)CC1=O (centres undefined) | 55.3 µM (active) | inactive |  | 10.3 µM (active) | inactive |  | inactive |  |  |  |
| Clc1ccc(-c2ccc(Cl)c(Cl)c2Cl)c(Cl)c1Cl | inactive | inactive | inactive |  | inactive | inactive | inactive |  |  |  |
| c1ccc2c(c1)OCC(C1=NCCN1)O2 (centres undefined) | 23.7 µM (active) | inactive |  | 11.9 µM (active) | inactive | inactive | inactive |  |  |  |
| O=[N+]([O-])c1cc(C(F)(F)F)c(Cl)c([N+](=O)[O-])c1Cl | 8.63 µM (active) | 1.93 µM (active) | 61.1 µM (active) |  | inactive | inactive | inactive |  |  |  |
| CCOC(=O)OC1=C(c2cc(C)ccc2C)C(=O)NC12CCC(OC)CC2 (centres undefined) | inactive | inactive | inactive |  | inactive | inactive | inactive |  |  |  |
| CCCN(CC)CC1COC2(CCC(C(C)(C)C)CC2)O1 (centres undefined) | inactive | inactive | inactive |  | inactive | inactive | inactive |  |  |  |
| CCCOCC(=Nc1ccc(Cl)cc1C(F)(F)F)n1ccnc1 | 48.5 µM (active) | inactive |  | 24.3 µM (active) | inactive | inactive | inactive |  |  |  |
| Oc1cc(Cl)c(Cl)c(Cl)c1 | 65 µM (active) | inactive |  | 29.1 µM (active) | inactive | inactive | inactive |  |  |  |
